Several values for one entry are separate records, joined by “and”; a condition that tells them apart may be missing. Equal entries are not always repeated. Results filed as inconclusive are left out. Activity calls are given as the source filed them. Unless noted, calls follow the shape of the dose curve; as a rule, active = well fitted curve in the direction sought with a large enough effect; inconclusive = small, poorly fitted or top-dose-only effect, or another doubt; inactive = no such curve, though single readings can be large; an effect the other way counts as inactive or inconclusive.
Legend:
[1] = Validation screen for small molecules that induce genotoxicity in human embryonic kidney (HEK293T) cells expressing luciferase-tagged ELG1 (AID 493106); also: 0% is about no effect
Outline: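 Reporter-gene quantitative HTS in HEK293T cells carrying luciferase-tagged ELG1, whose level climbs under genotoxic stress. Compound exposure lasts 16 hr at 37 °C before luciferase detection.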

[2] = molecular target: ATPase family AAA domain-containing protein 5 (Homo sapiens) (UniProt Q96QE3); test: Validation screen for small molecules that inhibit ELG1-dependent DNA repair in human embryonic kidney (HEK293T) cells expressing luciferase-tagged ELG1 (AID 493107);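 also: cells co-treated with the DNA-damaging agent 5-fluorouridine alongside compound; series mostly up to about 46 µM; % is scaled to controls: 0 for no effect and ±100 for the full control effect; inhibitors lower the ELG1-luciferase luminescence signal; nearly all actives have a fitted effect of over 70% in size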
ATPase family AAA domain-containing protein 5 (Homo sapiens), sequence (Q96QE3 whole entry, looked up, the tested form may be a part): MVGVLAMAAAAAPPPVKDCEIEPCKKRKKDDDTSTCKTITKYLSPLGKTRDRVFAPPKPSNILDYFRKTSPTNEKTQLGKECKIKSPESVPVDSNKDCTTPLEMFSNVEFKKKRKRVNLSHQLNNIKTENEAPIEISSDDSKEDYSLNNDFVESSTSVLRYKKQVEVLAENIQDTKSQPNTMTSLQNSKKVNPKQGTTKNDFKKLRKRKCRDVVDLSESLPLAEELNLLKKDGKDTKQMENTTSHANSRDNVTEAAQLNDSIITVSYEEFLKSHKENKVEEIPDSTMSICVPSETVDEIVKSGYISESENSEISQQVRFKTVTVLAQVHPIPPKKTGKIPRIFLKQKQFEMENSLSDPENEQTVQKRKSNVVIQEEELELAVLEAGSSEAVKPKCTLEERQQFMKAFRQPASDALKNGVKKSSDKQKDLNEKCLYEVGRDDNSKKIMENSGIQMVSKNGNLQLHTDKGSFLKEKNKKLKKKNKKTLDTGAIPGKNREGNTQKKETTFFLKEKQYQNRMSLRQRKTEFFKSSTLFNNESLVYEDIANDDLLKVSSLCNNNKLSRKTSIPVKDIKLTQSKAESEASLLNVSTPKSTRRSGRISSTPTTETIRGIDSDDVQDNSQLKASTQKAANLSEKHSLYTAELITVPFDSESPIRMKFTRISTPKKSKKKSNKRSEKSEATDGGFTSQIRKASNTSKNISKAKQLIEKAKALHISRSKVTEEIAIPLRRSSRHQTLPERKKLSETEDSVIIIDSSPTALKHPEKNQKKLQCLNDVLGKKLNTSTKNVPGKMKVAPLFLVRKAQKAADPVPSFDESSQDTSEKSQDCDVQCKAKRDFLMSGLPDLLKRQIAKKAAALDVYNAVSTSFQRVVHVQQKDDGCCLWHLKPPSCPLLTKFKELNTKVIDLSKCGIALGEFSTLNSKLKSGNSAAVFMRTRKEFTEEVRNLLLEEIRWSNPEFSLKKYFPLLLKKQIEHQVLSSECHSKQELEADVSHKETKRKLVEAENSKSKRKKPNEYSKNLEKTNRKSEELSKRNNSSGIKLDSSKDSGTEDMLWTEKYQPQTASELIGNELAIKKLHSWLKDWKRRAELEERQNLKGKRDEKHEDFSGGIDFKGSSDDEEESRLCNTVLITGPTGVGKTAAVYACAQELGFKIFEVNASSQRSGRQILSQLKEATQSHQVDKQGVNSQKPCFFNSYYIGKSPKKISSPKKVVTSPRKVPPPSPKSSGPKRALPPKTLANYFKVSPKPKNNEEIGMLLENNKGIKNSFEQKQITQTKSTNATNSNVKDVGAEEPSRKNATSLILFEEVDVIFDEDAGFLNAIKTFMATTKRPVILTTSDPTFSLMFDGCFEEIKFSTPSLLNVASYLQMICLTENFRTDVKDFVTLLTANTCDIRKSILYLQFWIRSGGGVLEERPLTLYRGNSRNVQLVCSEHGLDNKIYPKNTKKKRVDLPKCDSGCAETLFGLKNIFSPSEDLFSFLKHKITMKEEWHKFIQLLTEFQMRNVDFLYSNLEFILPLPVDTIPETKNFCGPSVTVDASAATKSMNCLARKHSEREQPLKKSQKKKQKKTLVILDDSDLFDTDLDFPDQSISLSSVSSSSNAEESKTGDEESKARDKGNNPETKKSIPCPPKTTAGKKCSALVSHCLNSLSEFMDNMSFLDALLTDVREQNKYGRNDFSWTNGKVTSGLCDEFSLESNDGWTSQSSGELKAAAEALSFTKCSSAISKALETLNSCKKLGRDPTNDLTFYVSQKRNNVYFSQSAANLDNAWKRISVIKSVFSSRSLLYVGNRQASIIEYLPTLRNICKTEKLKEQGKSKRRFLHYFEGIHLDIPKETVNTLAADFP
Outline: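 Quantitative HTS in HEK293T cells carrying luciferase-tagged ELG1, stimulated with 5-fluorouridine alongside compound for 16 hr. Loss of luciferase signal marks inhibition of ELG1 response.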

[3] = molecular target: Thyrotropin-releasing hormone receptor (Homo sapiens) (UniProt P34981); test: qHTS for Small Molecule Agonists and Allosteric Enhancers of Human TRH Receptor: Validation Screen for Agonists (AID 493127;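 active = calcium activation more than 3 SD above the typical response in the agonist read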;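 also: intracellular calcium rise by fluo-8 fluorescence before TRH EC20 addition; 0% is about no effect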); conditions: TRH receptor agonist cell assay; at 2 µM; stronger effect = higher value
Thyrotropin-releasing hormone receptor (Homo sapiens), sequence (P34981 whole entry, looked up): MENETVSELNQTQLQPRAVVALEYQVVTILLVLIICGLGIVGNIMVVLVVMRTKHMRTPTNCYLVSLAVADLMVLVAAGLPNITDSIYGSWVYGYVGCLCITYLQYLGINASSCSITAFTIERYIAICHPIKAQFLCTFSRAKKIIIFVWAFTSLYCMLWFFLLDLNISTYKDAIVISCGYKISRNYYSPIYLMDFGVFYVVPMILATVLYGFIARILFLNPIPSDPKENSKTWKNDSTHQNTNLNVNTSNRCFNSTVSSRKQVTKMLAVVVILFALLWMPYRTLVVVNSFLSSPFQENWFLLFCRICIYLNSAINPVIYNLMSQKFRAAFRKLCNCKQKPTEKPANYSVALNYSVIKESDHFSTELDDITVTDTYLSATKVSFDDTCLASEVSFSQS
Outline: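 Gq-coupled calcium mobilization in TRHR cells after compound addition, monitored kinetically with fluo-8 dye on an FDSS reader.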

[4] = Nrf2 qHTS screen for inhibitors: Validation (AID 493153; active = well fitted inhibition curve with a large enough effect in the main read-out, with a control signal flat, not every such curve was filed as active; also: potency is read from the fitted curve at half-maximal effect); conditions: Potency: luciferase luminescence; viability change: measured here: cytotoxicity max response
Outline: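 Dose-response validation uses reporter A549 cells with firefly luciferase under an antioxidant response element. Compounds stay on cells 18-24 h at 37°C, and luminescence indicates Nrf2-driven transcription.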

[5] = qHTS for Inhibitors of Cell Surface uPA Generation: Validation Assay (AID 493164);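 also: RAW 264.7 macrophage cells exposed to compound for 18 h; 0% is about no effect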
Outline: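 RAW 264.7, 4000 cells/well, o/n plating; cpd 7-pt 1:5 dilution 2.45 nM–38.3 uM final; 18 h, 37 C/5% CO2; ATP-Lite, 5 s luminescence exposure.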

[6] = molecular target: Galactokinase (Homo sapiens) (UniProt P51570); test: qHTS Validation Assay for Inhibitors of Human Galactokinase (GALK) (AID 493189); also: 0% is about no effect
Galactokinase (Homo sapiens), sequence (P51570 whole entry, looked up): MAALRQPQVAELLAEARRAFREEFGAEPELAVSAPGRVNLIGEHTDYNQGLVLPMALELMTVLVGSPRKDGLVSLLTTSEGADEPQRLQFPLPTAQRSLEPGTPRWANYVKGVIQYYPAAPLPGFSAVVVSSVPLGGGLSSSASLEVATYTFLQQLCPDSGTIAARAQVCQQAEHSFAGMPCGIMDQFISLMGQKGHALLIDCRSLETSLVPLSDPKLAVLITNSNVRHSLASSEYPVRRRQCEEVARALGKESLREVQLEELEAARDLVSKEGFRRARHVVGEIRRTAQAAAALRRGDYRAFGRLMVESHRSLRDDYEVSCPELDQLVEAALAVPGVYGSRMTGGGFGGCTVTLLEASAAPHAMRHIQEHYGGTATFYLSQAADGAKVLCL
Outline: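 GALK (5 nM) with 35 uM ATP and 100 uM galactose in HEPES pH 8.0 with MgCl2, NaCl, DTT and BSA. Reaction ran 1 h at room temperature. Residual ATP read by Kinase-Glo Plus luminescence.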

[7] = Validation screen for small molecules that induce DNA re-replication in SW480 colon adenocarcinoma cells (AID 504364); also: 0% is about no effect
Outline: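 Cells are treated 48 hr with test compound, stained 40 min with Hoechst at 37 C, and scanned for nuclear fluorescence; compounds inducing re-replication increase nuclei with elevated intensity.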

[8] = molecular target: phosphoglycerate mutase (Leishmania major) (UniProt Q4Q090); test: qHTS Validation Assay to Find Inhibitors of Phosphoglycerate Mutase (AID 504548);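 also: end-point luminescence from Kinase-GloPlus after the PGAM reaction; series mostly up to about 58 µM; % is scaled to controls: 0 for no effect and ±100 for the full control effect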
phosphoglycerate mutase (Leishmania major), sequence (Q4Q090 1-553): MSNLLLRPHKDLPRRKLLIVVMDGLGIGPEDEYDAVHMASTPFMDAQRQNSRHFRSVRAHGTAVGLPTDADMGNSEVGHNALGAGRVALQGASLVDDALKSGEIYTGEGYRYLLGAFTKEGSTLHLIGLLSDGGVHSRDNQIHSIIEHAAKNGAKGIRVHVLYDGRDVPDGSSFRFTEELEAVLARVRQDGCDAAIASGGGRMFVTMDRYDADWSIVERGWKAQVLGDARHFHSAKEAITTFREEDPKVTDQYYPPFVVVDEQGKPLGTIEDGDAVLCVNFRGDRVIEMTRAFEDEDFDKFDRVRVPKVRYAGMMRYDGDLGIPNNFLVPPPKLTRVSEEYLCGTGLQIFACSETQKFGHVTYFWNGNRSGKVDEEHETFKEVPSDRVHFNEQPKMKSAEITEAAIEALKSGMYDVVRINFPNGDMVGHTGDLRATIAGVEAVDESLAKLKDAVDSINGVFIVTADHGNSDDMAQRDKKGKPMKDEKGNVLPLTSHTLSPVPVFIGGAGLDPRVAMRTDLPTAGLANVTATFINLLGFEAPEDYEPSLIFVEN
Outline: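 L. major PGAM (1.25nM final) was added to substrate buffer and pinned compound, incubated 45 minutes at room temperature, then Kinase-GloPlus added; luminescence read after 10 minutes. Buffer: 100 mM TEA pH 7.6, 5 mM MgCl2, 0.01% Tween-20.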

[9] = molecular target: Ubiquitin carboxyl-terminal hydrolase 1 (Homo sapiens) (UniProt O94782); test: Inhibitors of USP1/UAF1: Pilot qHTS (AID 504865);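 also: rhodamine fluorescence freed from ubiquitin-rhodamine substrate followed over time; top concentration of the series differs between compounds; % is scaled to controls: 0 for no effect and ±100 for the full control effect; nearly all actives have a fitted effect of over 35% in size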
Ubiquitin carboxyl-terminal hydrolase 1 (Homo sapiens), sequence (O94782 whole entry, looked up): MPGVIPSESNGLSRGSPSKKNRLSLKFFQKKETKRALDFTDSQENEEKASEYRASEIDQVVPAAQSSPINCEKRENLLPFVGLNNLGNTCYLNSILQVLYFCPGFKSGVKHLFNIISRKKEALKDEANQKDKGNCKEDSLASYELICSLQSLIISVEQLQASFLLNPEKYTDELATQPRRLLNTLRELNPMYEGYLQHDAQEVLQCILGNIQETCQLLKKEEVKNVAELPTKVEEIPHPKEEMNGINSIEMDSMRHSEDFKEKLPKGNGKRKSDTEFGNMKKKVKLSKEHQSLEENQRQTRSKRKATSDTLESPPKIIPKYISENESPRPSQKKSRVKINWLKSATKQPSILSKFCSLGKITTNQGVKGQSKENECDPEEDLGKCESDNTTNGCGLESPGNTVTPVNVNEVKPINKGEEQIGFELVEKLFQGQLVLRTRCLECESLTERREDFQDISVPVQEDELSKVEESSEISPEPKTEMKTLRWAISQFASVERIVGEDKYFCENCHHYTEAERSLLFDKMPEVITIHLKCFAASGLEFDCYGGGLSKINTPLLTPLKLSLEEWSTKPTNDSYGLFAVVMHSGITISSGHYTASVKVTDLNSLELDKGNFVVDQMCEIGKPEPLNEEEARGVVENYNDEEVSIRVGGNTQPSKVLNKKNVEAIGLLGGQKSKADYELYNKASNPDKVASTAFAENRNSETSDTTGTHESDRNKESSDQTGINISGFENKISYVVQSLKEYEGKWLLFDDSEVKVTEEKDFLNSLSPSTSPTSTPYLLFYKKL
Outline: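 USP1/UAF1 complex at 1 nM preincubated 15 min at room temperature with compound, then Ub-Rho substrate added at 150 nM final. Fluorescence (480/540 nm) read kinetically in 50 mM HEPES pH 7.8, 0.5 mM EDTA, 1 mM TCEP, 0.1 mg/ml BSA, 0.01% Tween-20.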

[10] = qHTS for Inhibitors of ATXN expression: Validation (AID 588378); also: series mostly up to about 57 µM; % is scaled to controls: 0 for no effect and ±100 for the full control effect; nearly all actives have a fitted effect of over 75% in size
Outline: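 HEK293 cells carrying ATXN2-firefly luciferase reporter, treated with compound 24 h at 37 °C. Viability read first by CellTiter-Fluor (405/525 nm), then reporter expression by Bright-Glo luminescence; controls were a known ATXN2 expression inhibitor and a luciferase inhibitor.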

[11] = molecular target: DNA dC->dU-editing enzyme APOBEC-3G (Homo sapiens) (UniProt Q9HC16); test: qHTS for inhibitors of Vif-A3G interactions: Validation (AID 588379); also: 0% is about no effect
DNA dC->dU-editing enzyme APOBEC-3G (Homo sapiens), sequence (Q9HC16 whole entry, looked up): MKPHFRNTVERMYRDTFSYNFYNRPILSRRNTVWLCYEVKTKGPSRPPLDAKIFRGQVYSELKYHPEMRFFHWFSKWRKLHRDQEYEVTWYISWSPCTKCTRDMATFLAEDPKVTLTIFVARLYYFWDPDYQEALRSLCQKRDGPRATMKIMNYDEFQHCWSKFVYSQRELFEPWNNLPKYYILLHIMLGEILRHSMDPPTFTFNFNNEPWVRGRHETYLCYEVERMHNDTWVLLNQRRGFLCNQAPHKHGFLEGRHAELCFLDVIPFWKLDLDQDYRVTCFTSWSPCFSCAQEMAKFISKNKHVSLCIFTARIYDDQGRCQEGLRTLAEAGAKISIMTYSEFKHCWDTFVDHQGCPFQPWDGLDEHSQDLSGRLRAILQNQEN
Outline: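 HeLa cells stably expressing Vif and A3G-eYFP, 700 cells/well, incubated overnight at 37 deg C, then exposed to compound overnight at 37 deg C. Inhibition of Vif-mediated degradation read as increased yellow fluorescence (Ex 488/Em 500-530) by laser-scanning cytometry.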

[12] = molecular target: Estrogen receptor (Homo sapiens) (UniProt P03372); test: qHTS assay for small molecule agonists of estrogen receptor alpha signaling (AID 588514; calls by dose curve;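 also: 0% = vehicle only and 100% = reference agonist; nearly all actives have a fitted effect of over 70% in size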)
Outline: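 Reporter-gene assay. […] controls beta-lactamase in HEK 293 GripTite cells; after 18 hrs with compound, CCF4 substrate is added for 2 hrs and fluorescence is read.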

[13] = molecular target: Glucocorticoid receptor (Homo sapiens) (UniProt P04150); test: qHTS assay for small molecule agonists of glucocorticoid receptor signaling (AID 588532; active = well fitted curve in the direction sought with a large enough effect in the signal ratio, with a control signal flat; the % refers to the signal ratio;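 also: 100% = dexamethasone at 0.1 µM and 0% = DMSO only wells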); conditions: HeLa MMTV-bla, beta-lactamase ratio, agonist, 18 h; stronger effect = higher value; percent of dexamethasone control, DMSO zero
Outline: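 Titration series, up to 92 uM, applied to GRE-bla HeLa cells for 18 h at 37 C. Detection by CCF4 FRET substrate after 2 h at RT.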

[14] = molecular target: Peptidyl-prolyl cis-trans isomerase NIMA-interacting 1 (Homo sapiens) (UniProt Q13526); test: qHTS Validation Assay to Find Inhibitors of Pin1 (AID 504536; active = well fitted inhibition curve with a large enough effect in the polarisation, with a control signal flat, not every such curve was filed as active; the % refers to the polarisation;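 also: 0% = full Pin1 enzyme wells and -100% = no-enzyme wells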)
Peptidyl-prolyl cis-trans isomerase NIMA-interacting 1 (Homo sapiens), sequence (Q13526 whole entry, looked up): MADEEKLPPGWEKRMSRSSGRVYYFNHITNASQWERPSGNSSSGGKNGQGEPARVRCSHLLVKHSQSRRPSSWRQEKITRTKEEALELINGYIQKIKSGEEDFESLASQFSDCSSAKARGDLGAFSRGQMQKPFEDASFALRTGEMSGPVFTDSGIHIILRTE
Outline: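 Fluorescence polarization competition: compounds (titration) displace HiFluor-488-labeled Pin1-1b peptide from Pin1 (0.3 uM final) in pH 7.5 HEPES buffer with DTT, 10 min at room temperature; %Activity normalized to no-enzyme wells, curves fitted.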

[15] = molecular target: Androgen receptor (Homo sapiens) (UniProt P10275); test: qHTS assay for small molecule agonists of androgen receptor signaling (AID 588515; active = well fitted curve in the direction sought with a large enough effect in the signal ratio, with a control signal flat; the % refers to the signal ratio; also: potency is read from the fitted curve at half-maximal effect); conditions: AR-UAS-bla HEK293, beta-lactamase ratio, agonist 16 h; activation: stronger effect = higher value
Outline: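 EC50 and efficacy came from Hill fits of titrations (up to 92 uM) normalized to 30 nM R1881 as 100% and DMSO as 0%. Compound exposure was 16 h at 37 C on AR-UAS-bla HEK293 cells, with a 405/460/530 nm CCF4 fluorescence read.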

[16] = molecular target: Estrogen receptor (Homo sapiens) (UniProt P03372); test: qHTS assay for small molecule antagonists of estrogen receptor alpha signaling (AID 588513; active = well fitted curve in the direction sought with a large enough effect in the signal ratio, with a control signal flat, not every such curve was filed as active; the % refers to the signal ratio; also: % is scaled to controls: 0 for no effect and ±100 for the full control effect)
Outline: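 ER-alpha-UAS-bla GripTite HEK 293 cells in 2% charcoal/dextran-treated FBS medium; compounds titrated (1:2, duplicate), then stimulated with 0.5 nM 17-beta-estradiol for 18 h at 37C. CCF4 beta-lactamase fluorescence; Hill-fit IC50 and efficacy.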

[17] = qHTS for Inhibitors of ATXN expression: Validation of Cytotoxic Assay (AID 588349);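 also: cells exposed to compound for 72 hr; % is scaled to controls: 0 for no effect and ±100 for the full control effect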
Outline: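 HEK293, compound dose series, 72 hr / 37 degrees C; viability via CellTiter Glo (intracellular ATP).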

Cc1ccc(N(CC2=NCCN2)c2cccc(O)c2)cc1
inactive: Potency [1] | Potency [4] | outcome [5] | outcome [6] | outcome [7] | outcome [8] | Potency [9]
4.38%: viability change [4]

NC(=O)c1ccc(-c2nc(-c3ccc4c(c3)OCO4)c(-c3ccccn3)[nH]2)cc1
inactive: outcome [11]

NC(N)=NC(=O)c1nc(Cl)c(N)nc1N
-5.66%: viability change [4]
inactive: Potency [1] | Potency [2] | activation [3] 0.812% | Potency [4] | outcome [5] | outcome [6] | outcome [7] | outcome [8] | Potency [9] | outcome [10] | outcome [11] | outcome [12] | activation [13] 0.0438%

Cc1cccc(-c2[nH]c(C(C)(C)C)nc2-c2ccc3nccnc3c2)n1
inactive: Potency [1] | outcome [5] | outcome [8]

Cc1cc2c(C(C)C)c(O)c(O)c(C=O)c2c(O)c1-c1c(C)cc2c(C(C)C)c(O)c(O)c(C=O)c2c1O
inactive: Potency [1] | outcome [5] | outcome [11]

Clc1cccc(Cl)c1NC1=NCCN1
inactive: Potency [1] | Potency [2] | Potency [4] | outcome [5] | outcome [6] | outcome [7] | outcome [14] | outcome [8] | Potency [9] | outcome [10] | outcome [11]
0.846%: viability change [4]

C[C@]12CCC(=O)C=C1CC[C@@H]1[C@@H]2[C@@H](O)C[C@@]2(C)[C@H]1CC[C@]2(O)C(=O)CO
-7.36%: viability change [4]
inactive: outcome [5] | outcome [8] | Potency [9] | outcome [10]
active: Potency [4] 73.1 nM | Potency [15] 14.1 nM

CCn1cc(C(=O)O)c(=O)c2cc(F)c(N3CCNC(C)C3)c(F)c21 (stereo not given)
-3.76%: viability change [4]
inactive: Potency [1] | Potency [2] | Potency [4] | outcome [5] | outcome [6] | outcome [7] | outcome [8] | Potency [9] | outcome [10]

OC(CCN1CCCCC1)(c1ccccc1)C1CC2C=CC1C2 (stereo not given)
inactive: Potency [1] | Potency [2] | Potency [4] | outcome [5] | outcome [14] | outcome [8] | Potency [9]
-8.46%: viability change [4]

COc1ccc2nc(S(=O)Cc3ncc(C)c(OC)c3C)[nH]c2c1 (stereo not given)
inactive: Potency [9]

O=C1CCC(N2C(=O)c3ccccc3C2=O)C(=O)N1 (stereo not given)
-1.75%: viability change [4]
inactive: Potency [1] | Potency [2] | activation [3] 0.188% | Potency [4] | outcome [5] | outcome [6] | outcome [7] | outcome [8] | Potency [9] | outcome [10] | activation [13] -2.05%

O=C(O)COCCN1CCN(C(c2ccccc2)c2ccc(Cl)cc2)CC1 (stereo not given)
1.19%: viability change [4]
inactive: Potency [1] | Potency [2] | Potency [4] | outcome [5] | outcome [8] | outcome [10]

CCOC(=O)C1=C[C@@]2(CC)CCCN3CCc4c(n1c1ccccc41)[C@H]32
inactive: Potency [9] | outcome [11]

CCN(c1ccccc1)c1cc(NC)[n+](C)c(C)n1
inactive: outcome [11]

CCC(C)N(C)C(=O)c1cc2ccccc2c(-c2ccccc2Cl)n1 (stereo not given)
inactive: Potency [1] | Potency [2] | activation [3] -6.5% | Potency [4] | outcome [5] | outcome [6] | outcome [7] | outcome [8] | Potency [9] | outcome [10]
-9.44%: viability change [4]

O=c1[nH]cnc2[nH]ncc12
inactive: Potency [1] | Potency [2] | Potency [4] | outcome [5] | outcome [6] | outcome [7] | outcome [8] | Potency [9] | outcome [10] | Potency [16] | outcome [12] | activation [13] 1.38%
5.19%: viability change [4]

c1ccc([C@H]2CN3CCSC3=N2)cc1
-0.324%: viability change [4]
inactive: Potency [1] | Potency [2] | activation [3] 0.875% | Potency [4] | outcome [5] | outcome [6] | outcome [7] | outcome [8] | Potency [9] | outcome [10]

NC(=O)c1cnccn1
inactive: Potency [1] | activation [3] 0.688% | Potency [4] | outcome [5] | outcome [6] | outcome [7] | outcome [14] | outcome [8] | Potency [9] | Potency [17] | outcome [10] | Potency [16] | outcome [12] | activation [13] -2.74% and -4.57%
-0.821%: viability change [4]
